Peg3 prom inh – Peg3 promoter activity inhibition. HeLa PEG-Prom luciferase reporter, luminescence, overnight. inhibition, % at 20 µM. 1.7% of 360,000 active. AID 588405;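 active means inhibition of at least 50% at 20 µM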
TWEAK-Fn14 inh – blocks TWEAK-Fn14 interaction in a reporter cell assay; inhibition, % at 10 µM; TWEAK-stimulated Fn14 reporter cells, luciferase luminescence, 8 h; 2% of 360,000 active; in the data active means inhibition above about 50%
KKLEB tox – counter-screen for CF NF-kB inhibitors: cytotoxicity; KKLEB CF airway cells viability, ATPlite luminescence, overnight; stronger effect = lower value; cells stimulated with P. aeruginosa culture filtrate; activity change (cytotoxicity), % at 5 µM; 0.36% of 360,000 active;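 active means corrected activity change at or below -50% at 5 µM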
HIF-2a inh – blocks HIF-2a reporter activity | 786-0 RCC cells HIF-2a reporter, luciferase luminescence, overnight | inhibition, % at 18.8 µM | 0.72% of 360,000 active | AID 624352;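 active means inhibition of the luminescence signal of 40% or more relative to plate controls, in a single-dose primary screen at 18.75 µM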
CF NFkB inh – inhibitors of cystic fibrosis induced NF-kB | KKLEB NF-kB-GFP reporter, PAF-induced, GFP fluorescence overnight | inhibition, % at 5 µM | 0.86% of 360,000 active | AID 588850;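 active means at least 50% inhibition at 5 µM, scaled per plate between neutral and stimulator controls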;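 further: PAF is a Pseudomonas aeruginosa culture filtrate used as stimulus; plate controls were PAF-stimulated DMSO wells for no effect and unstimulated DMSO wells for full effect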
TROY signal inh – TROY signaling inhibition | Q293 LMP1-TROYcd NF-kB luciferase reporter, 4 h | inhibition, % at 10 µM | 0.98% of 360,000 active | AID 1347056;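 active means compounds whose plate-normalised and pattern-corrected inhibition of the luciferase reporter signal at the single screening dose is 50% or more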
CF NFkB conf – confirmation of cystic fibrosis induced NF-kB inhibitors; shares compounds with CF NFkB inh; KKLEB CF airway cells, PAF-induced NF-kB-GFP fluorescence, overnight; inhibition, % at 5 µM; 64% of 1,300 active; AID 602472; in the data active means inhibition above about 40%;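 further: stimulus PAF is a Pseudomonas aeruginosa filtrate and not platelet activating factor; plate controls were DMSO wells with stimulus for no effect and unstimulated DMSO wells for full effect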
Starred values were filed as active, the others as inactive. Shown are actives, neighbours in structure and some others; about 4% of the full set was active somewhere.

For Cc1cccn2c(CNCC3(c4ccccc4)CCCC3)c(C(=O)N3CCOCC3)nc12 the results were Peg3 prom inh 47.1, TWEAK-Fn14 inh 17.7, KKLEB tox -28.0, HIF-2a inh 12.6, CF NFkB inh 58.7*, TROY signal inh 11.1 and CF NFkB conf 6.5.
For Cc1ccnc(NC(=O)c2ccc([N+](=O)[O-])o2)c1 the results were Peg3 prom inh -66.5, TWEAK-Fn14 inh -0.5, KKLEB tox 2.8, HIF-2a inh -137.5, CF NFkB inh 51.2*, TROY signal inh 14.0 and CF NFkB conf 19.7.
Screening COC(=O)c1[nH]c2ccc(C)cc2c1NC(=O)C1=COCCO1 returned Peg3 prom inh 5.9, TWEAK-Fn14 inh 5.5, KKLEB tox -9.8, HIF-2a inh 3.9, CF NFkB inh 13.0 and TROY signal inh 7.4.
`Cc1ccc(C(=O)COC(=O)c2cc(Cl)ccc2O)cc1[N+](=O)[O-]` gave Peg3 prom inh 4.9, TWEAK-Fn14 inh 30.8, KKLEB tox -14.1, HIF-2a inh 13.3, CF NFkB inh 51.8*, TROY signal inh 0.8 and CF NFkB conf 47.2*.
O=C(c1cc2cc(Cl)ccc2[nH]1)N1CCN(C(=O)c2ccco2)CC1 was read as Peg3 prom inh -15.5, TWEAK-Fn14 inh 15.5, KKLEB tox 1.0, HIF-2a inh 0.8, CF NFkB inh 8.0 and TROY signal inh 21.3.
COc1ccc(-c2cc(NC=O)c3ncc(-c4ccc(OC)c(OC)c4)n3c2)c(OC)c1 was read as Peg3 prom inh 46.9, TWEAK-Fn14 inh 9.7, KKLEB tox -28.4, HIF-2a inh 9.6, CF NFkB inh 60.3*, TROY signal inh -0.7 and CF NFkB conf 87.1*.
For Cc1ccc(S(=O)(=O)Nc2ccc3cc([N+](=O)[O-])ccc3c2[N+](=O)[O-])cc1 the results were Peg3 prom inh 47.7, TWEAK-Fn14 inh 36.1, KKLEB tox -24.1, HIF-2a inh -25.9, CF NFkB inh 50.2*, TROY signal inh 49.2 and CF NFkB conf 74.6*.
For Fc1ccc(Nc2ccnc(Nc3ccc(F)cc3)n2)cc1 the results were Peg3 prom inh -195.2, TWEAK-Fn14 inh 25.2, KKLEB tox -16.9, HIF-2a inh -274.5, CF NFkB inh 57.6*, TROY signal inh -18.9 and CF NFkB conf 56.1*.
For CC1(C)Cc2nc3sc4c(N(CCO)CCO)nnnc4c3cc2CO1 the results were Peg3 prom inh -44.6, TWEAK-Fn14 inh 15.9, KKLEB tox -7.7, HIF-2a inh -78.6, CF NFkB inh 5.6 and TROY signal inh -30.1.
For COc1ccc(NC(=O)c2cncn2-c2ccccc2)cc1 the results were Peg3 prom inh -9.8, TWEAK-Fn14 inh 10.3, KKLEB tox 2.9, HIF-2a inh -56.3, CF NFkB inh 4.0 and TROY signal inh -8.7.
`Cc1ccc2nsnc2c1NC(=O)c1ccc([N+](=O)[O-])o1` gave Peg3 prom inh 21.6, TWEAK-Fn14 inh 4.6, KKLEB tox 6.9, HIF-2a inh 37.8, CF NFkB inh 72.6*, TROY signal inh -0.6 and CF NFkB conf 37.0.
For CC(C)CC1C(=O)N(Cc2cn(Cc3ccco3)nn2)CCS(=O)(=O)N1Cc1ccc(-c2ccc(Cl)cc2)cc1 (stereo not drawn) the results were Peg3 prom inh 41.8, TWEAK-Fn14 inh 6.4, KKLEB tox -23.1, HIF-2a inh -4.9, CF NFkB inh 64.6*, TROY signal inh 0.2 and CF NFkB conf 41.3*.
`COc1nc(=O)n(C2C=CC(=O)O2)cc1F` (stereo not drawn) gave Peg3 prom inh 26.7, TWEAK-Fn14 inh 63.6*, KKLEB tox -17.6, HIF-2a inh -3.9, CF NFkB inh 86.8*, TROY signal inh -12.5 and CF NFkB conf 23.1.
For CCOC(=O)c1ccc(Nc2ncnc3ccc(C)cc23)cc1 the results were Peg3 prom inh -5.7, TWEAK-Fn14 inh 20.4, KKLEB tox -2.6, HIF-2a inh 23.2, CF NFkB inh 30.7 and TROY signal inh 11.7.
For CN(C)C(CNC(=O)C1CCN(S(=O)(=O)c2ccccc2C(F)(F)F)CC1)Cc1ccccc1 (stereo not drawn) the results were Peg3 prom inh -9.0, TWEAK-Fn14 inh 0.4, KKLEB tox 18.1, HIF-2a inh 2.7, CF NFkB inh -0.1 and TROY signal inh -12.7.
CC(=O)Nc1ccc(OCC(=O)NC(C)c2ccc(F)cc2)cc1 (stereo not drawn) was read as Peg3 prom inh 1.8, TWEAK-Fn14 inh 0.5, KKLEB tox -3.1, HIF-2a inh 15.8, CF NFkB inh 12.1 and TROY signal inh -4.2.
Screening COc1ccc(NC(=O)N2CCCC2C(=O)NC2CCCC2)cc1 (stereo not drawn) returned Peg3 prom inh 0.9, TWEAK-Fn14 inh 1.2, KKLEB tox 2.7, HIF-2a inh 4.3, CF NFkB inh -2.7 and TROY signal inh 4.5.
For O=[N+]([O-])CC(c1ccccc1)c1c[nH]c2ccccc12 (stereo not drawn) the results were Peg3 prom inh 32.8, TWEAK-Fn14 inh 2.2, KKLEB tox 1.6, HIF-2a inh 12.8, CF NFkB inh 7.5 and TROY signal inh 4.7.
Screening COc1ccc([N+](=O)[O-])c(C=CC(=O)c2ccccn2)c1 returned Peg3 prom inh 101.3*, TWEAK-Fn14 inh 19.3, KKLEB tox -28.9, HIF-2a inh 22.9, CF NFkB inh 91.2*, TROY signal inh -1.6 and CF NFkB conf -58.6.
For COc1ccc(C2CC(c3ccccc3)=NN2C(=O)COC(=O)c2ccc(S(C)(=O)=O)cc2)cc1 (stereo not drawn) the results were Peg3 prom inh 8.0, TWEAK-Fn14 inh 2.0, KKLEB tox 20.5, HIF-2a inh -25.7, CF NFkB inh 54.8*, TROY signal inh 23.8 and CF NFkB conf 46.0*.
`CCCC(=O)N(Cc1cc2cccc(C)c2[nH]c1=O)c1ccccc1OC` gave Peg3 prom inh 25.9, TWEAK-Fn14 inh 7.6, KKLEB tox -4.5, HIF-2a inh 12.8, CF NFkB inh -6.0 and TROY signal inh -3.9.
`Cn1c(CO)c(-c2ccccc2)c2cc([N+](=O)[O-])ccc21` gave Peg3 prom inh 30.4, TWEAK-Fn14 inh 4.3, KKLEB tox -16.7, HIF-2a inh 22.1, CF NFkB inh 4.4 and TROY signal inh -0.7.
`C[C@@]12CCC=C[C@H]1[C@H](c1ccc3ccccc3c1Br)N(Cc1ccccc1)C2=O` gave Peg3 prom inh 44.6, TWEAK-Fn14 inh 2.2, KKLEB tox -20.9, HIF-2a inh 26.1, CF NFkB inh 57.2*, TROY signal inh 16.7 and CF NFkB conf 40.0*.
Screening CCC(C)NC(=O)C1CCCN(C(=O)Nc2ccc(F)cc2)C1 (stereo not drawn) returned Peg3 prom inh -4.8, TWEAK-Fn14 inh 5.2, KKLEB tox 3.8, HIF-2a inh 19.6, CF NFkB inh 14.7 and TROY signal inh 7.1.
C/C=C/COC(=O)c1[nH]c2c(c1C)C(=O)CC(c1ccco1)C2 (stereo not drawn) was read as Peg3 prom inh -5.6, TWEAK-Fn14 inh 26.8, KKLEB tox -31.5, HIF-2a inh 15.5, CF NFkB inh 61.9*, TROY signal inh -20.9 and CF NFkB conf 84.6*.

Screens from PubChem BioAssay.
